Assay results taken from PubChem BioAssay.
Results filed as inconclusive are left out. Active and inactive are the calls of the source.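 The calls were made as follows, unless noted: active = viability at or below 27.92% in each of two runs, the all-compound median minus 4 SD; inconclusive = no clear call, values can overlap the other calls; inactive = the rest.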

How the values were obtained:
[1] = Her2 expression decrease, cell viability multiplex – SKBR3 breast tumor cells, AlphaScreen, ATP viability, primary screen (AID 461;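 active = Her2 level under about 52% in both replicate screens, with viability over 70% of control, limit read from the data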;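 as to Her2 level: lower value means less Her2 protein in the cells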;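 as to viability: percent of carrier control wells set as 100% viability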); details: SKBR3 Her2 protein level, 18-24 h, measured here: SKBR3 viability, ATP luminescence, at 10 µM
[2] = molecular target: Receptor tyrosine-protein kinase erbB-2 (Homo sapiens) (UniProt P04626); assay: as above; details: 18-24 h, at 10 µM, stronger effect = lower value
[3] = reduced viability of SK-BR-3 breast cancer cells – cell-based, 24 h, human, pilot screen (AID 572;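 active = viability at or below 10% of carrier control in both of two separate runs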;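 also: compound exposure lasted between 18 and 24 h rather than exactly 24 h; 100% = carrier-treated control wells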); details: SK-BR-3 viability, CellTiter-Glo luminescence, at 10 µM, stronger effect = lower value
[4] = HUVEC growth inhibition – cell-based, human, primary screen (AID 575;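 active = viability at or below 30% in both replicate assays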;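 also: 100% = median of untreated cell wells with 0.1% DMSO on each plate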); details: HUVEC proliferation, CellTiter-Glo luminescence, 72 h; at 10 µM; stronger effect = lower value
[5] = H69AR cell proliferation blockers – human, duplicate replicates, primary screen (AID 580;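 active = viability at or under a set limit in both replicates, limit being median viability minus 3 SD, cut at about 48% in these data, passing the limit was not always enough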;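 also: 100% = mean luminescence of untreated wells and 0% = no signal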); details: H69AR lung tumor cells viability, ATP luminescence, 72 h; at 10 µM; stronger effect = lower value
[6] = MRP1 drug-resistance reversers in H69AR cells – cell-based, doxorubicin co-treatment, pilot screen (AID 601;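 active = viability loss from added drug above about 55%, and viability with drug at most 40%, in both replicates, limit read from the data, passing the limit was not always enough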); details: CellTiter-Glo, 72 h, at 10 µM; for differential viability (reversal): stronger effect = higher value
[7] = yeast transport mutant growth inhibition pilot in 384-well plates, post-Golgi transport modulator project (AID 636; in the data active = inhibition above about 31%); details: absorbance 615 nm, about 18 h, stronger effect = higher value
[8] = growth suppression of yeast trafficking mutant, preliminary HTS, modulators of trafficking downstream of Golgi apparatus project, 1536-format plate, OD 615 nm (AID 637; in the data active = inhibition above about 30%); details: yeast transport mutant growth, absorbance 615 nm, 18 h; stronger effect = higher value
[9] = S. cerevisiae growth inhibition in permissive medium (OD615), pilot counter-assay for S. cerevisiae lifespan shortening project, permissive growth control (AID 705;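 active = growth inhibition above 25% in both replicates, a cutoff set 3 SD above the mean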); details: OD615, 24 h, at 10 µM, stronger effect = higher value
[10] = S. cerevisiae growth inhibition in restrictive medium, OD615, pilot screen, restrictive growth control, yeast lifespan reduction project (AID 706;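 active = growth inhibition above a set limit, 3 SD over mean compound inhibition, in both replicates, cut at about 43% in these data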;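 also: modified DeaD lifespan yeast strain shifted to restrictive glucose medium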); details: OD615, 48 h, at 10 µM, stronger effect = higher value
[11] = doxorubicin toxicity protection in MRP-1 cells – H69AR cells, CellTiter-Glo, duplicate, MRP-1 activator project, pilot screen (AID 807;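 active = viability increase at or above a cutoff of the median across tested compounds plus 3 SD, cut at about 8.5% in these data, passing the limit was not always enough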;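 also: compound pretreatment 18-22 h then 72 h combined with doxorubicin; 0% = doxorubicin alone and 100% = vehicle without doxorubicin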); details: H69AR viability with doxorubicin, CellTiter-Glo luminescence; at 10 µM; stronger effect = higher value
[12] = viability of HCT116 without oncogenic beta-catenin – human colon tumor cells, pilot screen (AID 823;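 active = cell viability at or below a set limit in both duplicate runs, the limit being the all-compound median minus 4 SD, cut at about 23% in these data, passing the limit was not always enough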;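 also: 0% = wells killed by 20 µM Hyamine and 100% = untreated DMSO cell wells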); details: HCT116 beta-catenin knockout viability, CellTiter-Glo, 60 h; at 10 µM; stronger effect = lower value
[13] = viability of PTEN-null HCT116 cells – cell-based, HCT116 clonal line, CellTiter-Glo, pilot screen (AID 824); details: HCT116 PTEN-deleted viability, 60 h, at 10 µM, stronger effect = lower value;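 also: 0% = 20 µM Hyamine control and 100% = vehicle cell control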
[14] = RAM pathway blockade in budding yeast – dse1pr::URA3 reporter, 5-FOA selection, pilot screen (AID 869;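 active = inhibition over a set limit, the all-compound mean plus 3 SD, in both replicate runs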;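 also: 0% = DMSO wells with no growth and 100% = 10 µM 1-NA-PP1 with full growth; RAM network block rescues cells from 5-FOA so hits raise OD615 growth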); details: S. cerevisiae dse1pr::URA3 5-FOA growth, OD615, 2 d; at 10 µM; stronger effect = higher value; strain carries analog-sensitive mutant Cbk1 kinase
[15] = RAM signaling pathway blockade in yeast – S. cerevisiae, Pdr1DBD-CYC8 efflux-inhibited sensitized strain, primary screen (AID 1298;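 active = RAM network inhibition above 8.4% in each of two replicates, 3 SD over the compound average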;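 also: 0% = DMSO untreated cells without growth and 100% = 10 µM 1-NA-PP1 full growth; higher means more yeast growth rescued from 5-FOA killing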); details: S. cerevisiae cbk1-as DSE1-URA3 strain, 5-FOA growth OD615, 2 d; at 50 µM; stronger effect = higher value
[16] = H69AR cells + 2 uM doxorubicin, measured here: viability with 2 uM doxorubicin, stronger effect = lower value
[17] = H69AR cells, compound alone cytotoxicity

Chain of Receptor tyrosine-protein kinase erbB-2 (Homo sapiens) (P04626 whole entry, looked up): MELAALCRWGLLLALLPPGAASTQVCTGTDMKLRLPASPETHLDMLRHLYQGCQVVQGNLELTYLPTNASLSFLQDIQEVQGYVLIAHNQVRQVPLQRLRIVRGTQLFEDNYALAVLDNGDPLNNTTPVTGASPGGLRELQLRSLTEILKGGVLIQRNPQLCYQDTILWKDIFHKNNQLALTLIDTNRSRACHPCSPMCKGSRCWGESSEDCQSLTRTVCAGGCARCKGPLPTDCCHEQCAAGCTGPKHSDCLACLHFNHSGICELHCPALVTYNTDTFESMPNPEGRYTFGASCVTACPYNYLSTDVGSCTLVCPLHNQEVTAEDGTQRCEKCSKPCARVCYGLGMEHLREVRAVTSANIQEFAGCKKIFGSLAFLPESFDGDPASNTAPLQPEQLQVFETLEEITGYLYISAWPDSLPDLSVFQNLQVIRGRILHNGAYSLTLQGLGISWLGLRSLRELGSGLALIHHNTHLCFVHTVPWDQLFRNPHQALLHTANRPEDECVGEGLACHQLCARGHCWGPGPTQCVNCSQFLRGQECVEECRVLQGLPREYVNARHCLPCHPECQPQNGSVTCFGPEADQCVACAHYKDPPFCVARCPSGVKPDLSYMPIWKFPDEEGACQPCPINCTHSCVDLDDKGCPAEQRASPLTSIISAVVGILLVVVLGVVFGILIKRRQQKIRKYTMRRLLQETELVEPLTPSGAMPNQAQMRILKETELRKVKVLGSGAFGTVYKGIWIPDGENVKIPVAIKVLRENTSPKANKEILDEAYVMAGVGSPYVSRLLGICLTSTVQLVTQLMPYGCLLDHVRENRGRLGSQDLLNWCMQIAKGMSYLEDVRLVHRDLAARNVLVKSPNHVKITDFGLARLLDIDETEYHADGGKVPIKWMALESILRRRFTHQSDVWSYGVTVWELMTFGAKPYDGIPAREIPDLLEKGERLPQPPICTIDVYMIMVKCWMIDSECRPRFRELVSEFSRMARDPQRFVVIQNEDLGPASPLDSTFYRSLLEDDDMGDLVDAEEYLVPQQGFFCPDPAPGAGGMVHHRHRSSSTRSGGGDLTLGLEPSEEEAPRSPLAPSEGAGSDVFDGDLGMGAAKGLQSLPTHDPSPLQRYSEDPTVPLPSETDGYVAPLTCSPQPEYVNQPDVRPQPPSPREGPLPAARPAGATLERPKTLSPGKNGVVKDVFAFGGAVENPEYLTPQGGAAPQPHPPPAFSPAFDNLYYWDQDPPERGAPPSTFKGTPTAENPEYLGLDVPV

Row | SMILES | viability [1] | Her2 level [2] | viability [3] | viability [4] | viability [5] | differential viability (reversal) ([6]; H69AR cells + 2 uM doxorubicin) | viability [6, 16] | viability [6, 17] | inhibition [7] | inhibition [8] | growth inhibition [9] | growth inhibition [10] | viability increase [11] | viability [12] | viability [13] | inhibition [14] | RAM network inhibition [15]
1 | COc1ccc(N2CCN(CCCNS(=O)(=O)c3c(C)noc3/C=C/N(C)C)CC2)cc1 | 99.5% | 94.5% (inactive) | 99.5% (inactive) | 83.1% (inactive) | 92.9% (inactive) | 0.17% (inactive) | 92.8% | 92.9% | -7.33% (inactive) | -4.43% (inactive) | -4.88% (inactive) | 12% (inactive) | -2.75% (inactive) | 81% (inactive) | 83.7% (inactive) | 1.67% (inactive) | 7% (inactive)
2 | O=c1oc2c3c4c(cc2cc1-c1nc2ccccc2[nH]1)CCCN4CCC3 | 79.5% | 65.5% (inactive) | 79.5% (inactive) | 71.7% (inactive) | 83.3% (inactive) | 2.58% (inactive) | 80.7% | 83.3% | -1.95% (inactive) | 6% (inactive) | 4.75% (inactive) | -0.465% (inactive) | -5.62% (inactive) | 87.2% (inactive) | 89.7% (inactive) | 1.73% (inactive) | 2.41% (inactive)
3 | CNC(=O)CN(c1ccc(C(C)C)cc1)S(C)(=O)=O | 94% | 108% (inactive) | 94% (inactive) | 95.6% (inactive) | 86.3% (inactive) | 0.39% (inactive) | 85.9% | 86.3% | -3.25% (inactive) | -4% (inactive) | -10.4% (inactive) | -21.6% (inactive) | 0.08% (inactive) | 95% (inactive) | 96.1% (inactive) | 1.04% (inactive) | 2.63% (inactive)
4 | CCn1cc(C(=O)NCC2CCCO2)c(=O)c2cc(S(=O)(=O)N(C)C3CCCCC3)ccc21 (stereo not drawn) | 83.5% | 93.5% (inactive) | 83.5% (inactive) | 69.5% (inactive) | 68.5% (inactive) | -11.5% (inactive) | 80% | 68.5% | -1.41% (inactive) | 1.5% (inactive) | -2.38% (inactive) | -2.37% (inactive) | -5.22% (inactive) | 88.9% (inactive) | 87% (inactive) | 4.23% (inactive) | -0.83% (inactive)
5 | CCOC(=O)Cc1nnc(NC(=O)c2ccccc2OCC)s1 | 100% | 92.5% (inactive) | 100% (inactive) | 103% (inactive) | 98% (inactive) | 9.93% (inactive) | 88.1% | 98% | 0% (inactive) | -4.26% (inactive) | -9.41% (inactive) | -14.8% (inactive) | -0.28% (inactive) | 102% (inactive) | 102% (inactive) | 1.33% (inactive) | 3.5% (inactive)
6 | Cn1c(C(=O)NCCCN2CCCCCC2)cc2c(=O)n(C)c3ccccc3c21 | 80% | 92.5% (inactive) | 80% (inactive) | 91.2% (inactive) | 87.2% (inactive) | 12% (inactive) | 75.1% | 87.2% | 4.36% (inactive) | -3% (inactive) | -1.14% (inactive) | 6.89% (inactive) | -4.55% (inactive) | 76.1% (inactive) | 78.7% (inactive) | 1.04% (inactive) | 0% (inactive)
7 | CSc1ccccc1NC(=O)c1cnc2n(c1=O)CCS2 | 97.5% | 82.5% (inactive) | 97.5% (inactive) | 111% (inactive) | 84.7% (inactive) | -6.53% (inactive) | 91.3% | 84.7% | -1.87% (inactive) | -1.33% (inactive) | -10.6% (inactive) | 3.57% (inactive) | -0.39% (inactive) | 105% (inactive) | 85.8% (inactive) | 2.75% (inactive) | -0.78% (inactive)
8 | Cc1nc2sc(C(c3cccs3)N3CCC(C(N)=O)CC3)c(O)n2n1 (stereo not drawn) | 92.5% | 128% (inactive) | 92.5% (inactive) | 100% (inactive) | 91.8% (inactive) | -4.42% (inactive) | 96.2% | 91.8% | -3.73% (inactive) | -1% (inactive) | -0.435% (inactive) | 3.77% (inactive) | -0.3% (inactive) | 101% (inactive) | 94.2% (inactive) | 0.69% (inactive) | 4.12% (inactive)
9 | CC1CCC(NC(=O)C2(C)CCC(=O)N2Cc2cccnc2)CC1 (stereo not drawn) | 97% | 114% (inactive) | 97% (inactive) | 102% (inactive) | 78.6% (inactive) | -8.95% (inactive) | 87.5% | 78.6% | 2.18% (inactive) | -5.17% (inactive) | -12.3% (inactive) | -10.1% (inactive) | 1.23% (inactive) | 107% (inactive) | 98.3% (inactive) | 0.41% (inactive) | 1.87% (inactive)
10 | COC(=O)C(C)Sc1nc2c(c(=O)n1-c1ccccc1)SCC2 (stereo not drawn) | 102% | 77.5% (inactive) | 102% (inactive) | 84.3% (inactive) | 94.9% (inactive) | -12.1% (inactive) | 107% | 94.9% | -6.99% (inactive) | -4.44% (inactive) | -12.1% (inactive) | -4.13% (inactive) | -1.78% (inactive) | 87.1% (inactive) | 90.8% (inactive) | 1.94% (inactive) | 4.56% (inactive)
11 | CCCOC(=O)c1[nH]c2c(c1C)C(=O)CC(c1cc(OC)c(OC)c(OC)c1)C2 (stereo not drawn) | 89% | 79% (inactive) | 89% (inactive) | 88.7% (inactive) | 74.2% (inactive) | 9.54% (inactive) | 64.6% | 74.2% | -0.26% (inactive) | -4% (inactive) | -16.2% (inactive) | -14.6% (inactive) | 1.98% (inactive) | 48.1% (inactive) | 61.2% (inactive) | 2.23% (inactive) | 5.86% (inactive)
12 | COc1ccc(/C=N/O)cc1COc1ccc(NC(C)=O)cc1 | 115% | 98% (inactive) | 115% (inactive) | 102% (inactive) | 103% (inactive) | 13.2% (inactive) | 90.2% | 103% | -4.32% (inactive) | 1.9% (inactive) | -5.25% (inactive) | -2.58% (inactive) | -0.85% (inactive) | 90.9% (inactive) | 93.4% (inactive) | 0.83% (inactive) | 0.92% (inactive)
13 | Cc1cc(NC(=O)CSc2nc3c(c(=O)n2Cc2ccccc2)SC(C)C3)no1 (stereo not drawn) | 104% | 106% (inactive) | 104% (inactive) | 74.5% (inactive) | 92.1% (inactive) | 15.8% (inactive) | 76.3% | 92.1% | -3.33% (inactive) | -1.83% (inactive) | -2.67% (inactive) | -0.455% (inactive) | -2.6% (inactive) | 100% (inactive) | 92.4% (inactive) | 2.35% (inactive) | 8.6% (inactive)
14 | COc1ccc(S(=O)(=O)NCC(c2cccnc2)N2CCN(C)CC2)cc1C (stereo not drawn) | 97% | 98.5% (inactive) | 97% (inactive) | 80.9% (inactive) | 91% (inactive) | -2.52% (inactive) | 93.5% | 91% | -0.64% (inactive) | -2% (inactive) | 1.16% (inactive) | -9.37% (inactive) | -2.64% (inactive) | 97.8% (inactive) | 96.1% (inactive) | 2.23% (inactive) | 0.11% (inactive)
15 | Cc1nn(C(=O)c2ccc3c(c2)OCO3)c(N)c1-c1ccccc1 | 102% | 95% (inactive) | 102% (inactive) | 98.3% (inactive) | 94.2% (inactive) | 9.75% (inactive) | 84.5% | 94.2% | -1.47% (inactive) | 2.13% (inactive) | 3.15% (inactive) | 5.03% (inactive) | -2.76% (inactive) | 99.2% (inactive) | 98.2% (inactive) | 0.585% (inactive) | 1.02% (inactive)
16 | CC(C)c1nccn1S(=O)(=O)c1cc(Cl)ccc1Cl | 104% | 112% (inactive) | 104% (inactive) | 92.2% (inactive) | 90.3% (inactive) | 3.94% (inactive) | 86.3% | 90.3% | -4.03% (inactive) | -3.83% (inactive) | -4.57% (inactive) | -1% (inactive) | 0% (inactive) | 103% (inactive) | 97.2% (inactive) | 1.64% (inactive) | 4.6% (inactive)
17 | CCCOc1ccc(C2C(C(=O)OC)=CN(CCOC)C=C2C(=O)OC)cc1 | 89% | 92% (inactive) | 89% (inactive) | 96.4% (inactive) | 90.4% (inactive) | -2.27% (inactive) | 92.7% | 90.4% | -3.12% (inactive) | 3.11% (inactive) | -11.5% (inactive) | 12.8% (inactive) | -2.37% (inactive) | 81.5% (inactive) | 84.4% (inactive) | 2.16% (inactive) | 5.46% (inactive)
18 | CCOc1ccc(NC(=O)CN2C(=O)C3CCCN3C2=O)cc1 (stereo not drawn) | 85% | 106% (inactive) | 85% (inactive) | 94.6% (inactive) | 101% (inactive) | 3.86% (inactive) | 97.5% | 101% | -2.53% (inactive) | 3.67% (inactive) | -4.76% (inactive) | -13.8% (inactive) | -0.9% (inactive) | 102% (inactive) | 97.1% (inactive) | -0.315% (inactive) | 2.93% (inactive)
19 | Cc1ccc(S(=O)(=O)N2CCC(C(=O)N3CCN(Cc4ccccc4)CC3)CC2)cc1 | 99% | 91% (inactive) | 99% (inactive) | 100% (inactive) | 85.3% (inactive) | -15.4% (inactive) | 101% | 85.3% | -1.73% (inactive) | -0.33% (inactive) | -8.33% (inactive) | 0.335% (inactive) | 1.01% (inactive) | 90.5% (inactive) | 92.6% (inactive) | 2.2% (inactive) | 4.44% (inactive)
